Measured values published in PubChem BioAssay AID2315 (National Center for Advancing Translational Sciences (NCATS), 2010).
Out of some 290,000 compounds screened, about 27,000 (9.3%) were called active. Rule as the data show it: active = inhibition mostly above about 28% (no sharp cut-off); inactive = mostly below about 43%. Shown is part of a subset that was picked to be rich in actives.

Assay: A qHTS for Small Molecule Inhibitors of Shiga Toxin; as to inhibition: 0% is about no effect
Details: Vero cells, Shiga toxin protein synthesis inhibition reporter; at 38.7 µM, hits give high values

SMILES	inhibition
Cn1c(COc2ccc(Cl)cc2)nc2ccccc2c1=O	46% (active)
Cc1cc(/C=C2/SC(=O)N(CC(=O)N3CCCC3)C2=O)c(C)n1C	-6.33% (inactive)
Brc1ccc(C2=NCCC(c3ccccc3)O2)cc1 (stereo not drawn)	inactive
ONC(=Nc1ccccc1)c1ccccc1Cl	-18.8% (inactive)
O=C(N/N=C/C=C/c1ccco1)c1cccs1	104% (active)
CC1=CCC2C(=O)N(c3cccc(C(=O)NC(C)c4ccccc4)c3)C(=O)C2C1 (stereo not drawn)	-6.84% (inactive)
CCC(=O)Oc1cccc(C(=O)Nc2ccc(-c3nnc(-c4ccco4)o3)cc2)c1	90.4% (active)
CC(C)n1c(=O)c(C=Nc2ccc(Br)cc2)c(O)n(Cc2ccco2)c1=O	-2% (inactive)
Cc1cc(C)c2c(=O)[nH]c(SCC(=O)Nc3ccc(Br)cc3)nc2n1	3.52% (inactive)
CS(=O)(=O)c1ccc(Cl)c(NC(=O)Nc2ccccc2)c1	38.5% (inactive)
CC(=O)c1ccc(NC(=O)c2ccc3c(Cl)c4c(nc3c2)CCCC4)cc1	-8.45% (inactive)
COc1ccc(N(CC(=O)NCC2CCCO2)C(=O)CCC(=O)Nc2nccs2)c(OC)c1 (stereo not drawn)	16.4% (inactive)
CC(=O)Nc1ccc(-c2cn3cccnc3n2)cc1	52.4% (active)
Cc1cc2c(cc1C)NC(c1ccccn1)C1=C(CC(C)(C)CC1=O)N2 (stereo not drawn)	51.7% (active)
CC(C)COC(=O)c1ccc(NC(=O)C2C3C=CC(C3)C2C(=O)O)cc1 (stereo not drawn)	77.2% (active)
COc1ccc(-c2ccnc(SCC(=O)N3CCOCC3)n2)cc1	19.9% (inactive)
CC(C)Cn1c(=O)c2ccccc2n2c(CCC(=O)NCc3ccccn3)nnc12	17.2% (inactive)
CCN(CC)c1ccc(NC(=O)CCc2nnc3ccc(N4CCCCC4)nn23)c(C)c1	-1.98% (inactive)
CC1CCc2c(sc(NC(=O)c3ccc(Cn4cc(Br)cn4)o3)c2C(N)=O)C1 (stereo not drawn)	14.4% (inactive)
CC(C)CC(=O)Nc1nnc(S(=O)(=O)N(C)c2ccc(Cl)cc2)s1	-4.79% (inactive)
Cc1ccc(NS(=O)(=O)c2ccc3c(c2)n(C)c(=O)c(=O)n3C)c(C)c1	-7.48% (inactive)
CCOC(=O)c1nc(Nc2ccc(C(=O)OC)cc2)c2ccccc2n1	17% (inactive)
CC(Sc1nnc(-c2ccccc2F)n1C1CC1)C(N)=O (stereo not drawn)	-9.07% (inactive)
CCC(CC)C(=O)Nc1c2c(nn1-c1ccc(C)cc1)CS(=O)(=O)C2	-8.79% (inactive)

SMILES	inhibition
Cc1cc(/C=C2/C(=N)N3C(=NC2=O)SN=C3S(C)(=O)=O)c(C)n1-c1ccccc1	98% (active)
COc1ccc(NC(=O)CCN2CCCC2)c(OC)c1	-1.84% (inactive)
CC(C)C(=O)Nc1ccc2oc(=O)ccc2c1	31% (inactive)
COc1ccc(Nc2cc(Sc3ccc(OC)cc3)ncn2)cc1	4.28% (inactive)
COC(=O)C1(C)NC(c2ccc(C)cc2)C2C(=O)N(c3ccc(F)cc3)C(=O)C21 (stereo not drawn)	-13.6% (inactive)
O=C(Nc1ccccc1N1CCOCC1)c1csc2c1CCCC2	11.3% (inactive)
O=C(CSc1ccc(-c2ccco2)nn1)NCc1ccc2c(c1)OCO2	25% (inactive)
N#CC(=C1CCCC1)c1nc(-c2ccc(Cl)cc2)cs1	50.4% (active)
COc1ccc(CC(=O)Nc2cc(S(=O)(=O)N3CCCCC3)ccc2N2CCN(C)CC2)cc1	2.85% (inactive)
O=C(Oc1ccc([N+](=O)[O-])cc1)c1ccc2ccccc2n1	-35.6% (active)
O=C(NCc1ccccc1Cl)c1ccc2c(=O)n(CC3CCCO3)c(=S)[nH]c2c1 (stereo not drawn)	28.6% (inactive)
CCOC(=O)c1c(NC(=O)/C=C/c2ccco2)sc(C)c1C	-12.1% (inactive)
COc1ccc(C)cc1Nc1nc(C)nc2c1oc1ccccc12	2.95% (inactive)
O=c1[nH]c2ccc(S(=O)(=O)N3CCCC3)cc2[nH]1	-12.3% (inactive)
Nc1nc(Nc2ccccc2)nc(NCCO)c1[N+](=O)[O-]	16.8% (inactive)
Cc1cc(=O)oc2c3c(cc(OCC(=O)NCCC(=O)N[C@@H](C)C(=O)O)c12)OC(C)(C)CC3	-4.24% (inactive)
O=C(N/N=C/c1ccco1)c1ccc(NC(=O)C2CC2)cc1	-2.21% (inactive)
O=C(CN1C(=O)c2cccc3cccc1c23)Nc1ccccc1	-7.35% (inactive)
CC(C)Cc1nnc(NC(=O)CN2C(=O)NC3(CCCCC3)C2=O)s1	-8.2% (inactive)
CCOC(=O)N1CCN(Cc2nnc(-c3ccccc3Cl)o2)CC1	-5.19% (inactive)
CCN(CC)c1ccc2c(Nc3ccccc3)c(C=O)c(=O)oc2c1	29.5% (inactive)
COc1ccc2[nH]c(C(=O)N/N=C/c3cc(OC)c(OC)c(OC)c3)cc2c1	8.34% (inactive)
CCCCC(=O)Nc1ccccc1N1CCN(c2ccc(F)cc2)CC1	-8.03% (inactive)
Clc1ccc(N/N=C/c2cccs2)nn1	122% (active)

SMILES	inhibition
Cc1ccc(C(=O)NNC(=O)c2cccs2)cc1	86.5% (active)
Cc1ccc(CC(=O)Nc2ccc(OC(F)F)c(Cl)c2)cc1C	-4.66% (inactive)
NC(=O)c1ccc(N2CCOCC2)nc1	-13.6% (inactive)
O=C(C1=C(O)C(=O)N(CCOCCO)C1c1ccccn1)c1cccs1 (stereo not drawn)	29.3% (active)
COc1ccccc1NC(=O)CSc1nnc(CNC(=O)c2ccccc2F)o1	15.5% (inactive)
CCOC(=O)C1CCCN(CCSc2ccc(C)cc2)C1 (stereo not drawn)	30% (inactive)
COc1cc(/C=N/NC(=O)CNC(=O)c2ccncc2)ccc1OC(C)=O	-3.89% (inactive)
CCCn1nnnc1NCc1ccc(CC)cc1	-8.65% (inactive)
CCCn1nnnc1NCc1ccc(OC)cc1	-12.1% (inactive)
CS(=O)(=O)N(Cc1ccccc1)c1ccc(C(=O)NN=C2CCCCCC2)cc1	0.281% (inactive)
Cc1ccccc1CN1CCC(C(=O)Nc2ccc(Oc3cccnc3)cc2)CC1	-3.91% (inactive)
COc1ccccc1-c1nnc(NC(=O)c2cccc(N3C(=O)CCC3=O)c2)o1	-10.7% (inactive)
CCCCCCOc1ccc(OC(=O)c2cccnc2)cc1	37.9% (inactive)
Cc1cc(Cl)ccc1OCCCC(=O)NCc1ccncc1	14.6% (inactive)
CC(C)c1cc(C(=O)O)n[nH]1	15.7% (inactive)
COc1cc(Nc2nc3ccc(Cl)cc3n3cnnc23)cc(OC)c1OC	-9.44% (inactive)
Brc1ccccc1/C=N/Nc1nc2ccccc2o1	68.5% (active)
Cc1ccc2c(c1)N(CC(=O)N1CCC(C)CC1)C(=O)c1cccnc1O2	9.85% (inactive)
O=C(OCc1ccc([N+](=O)[O-])cc1)c1ccccn1	1.67% (inactive)
CN(Cc1nc2ccccc2s1)C(=O)c1ccc(F)cc1	27.2% (inactive)
CCCOc1cccc(C(=O)Nc2nnn(CCC)n2)c1	103% (active)
Cc1ccc(-n2nc3c(=O)n(C(C)C(=O)NCc4ccc5c(c4)OCO5)nc(C)c3c2C)cc1 (stereo not drawn)	-4.41% (inactive)
COC(=O)c1ccccc1N=Nc1c(C)[nH][nH]c1=O	1.81% (inactive)
Oc1ccc(Br)cc1C=Nc1ccc2[nH]ncc2c1	-11.4% (inactive)

SMILES	inhibition
CSc1cccc(NC(=O)CSc2ccccc2)c1	3.54% (active)
CCOC(CNC(=O)C1CCN(S(=O)(=O)c2ccc3nc4c(c(C(=O)O)c3c2)CC(C)CC4)CC1)OCC (stereo not drawn)	16.6% (inactive)
COc1cccc(/C=C2\Sc3ccc(C(=O)NCC4CCCO4)cc3N(C)C2=O)c1 (stereo not drawn)	11.4% (inactive)
O=C1c2ccccc2C(=O)N1c1cccc2ccccc12	25.6% (inactive)
COc1ccc(C(=O)Nc2cccc(S(C)(=O)=O)c2)cc1	21.9% (inactive)
CCOC(=O)c1cc2c(nc1NC(=S)Nc1ccccc1)CC(C)(CC)OC2 (stereo not drawn)	-8.83% (inactive)
CCOc1ccc(-c2noc(CCC(=O)NC3CCCC3)n2)cc1OC	-7.65% (inactive)
COc1ccc(CNC(=O)C(c2ccc(O)cc2)N(Cc2ccco2)C(=O)c2snc(C(N)=O)c2N)cc1 (stereo not drawn)	-11.7% (inactive)
Cc1ccc(SCC(=O)NNC(=O)c2ccc(S(C)(=O)=O)cc2)cc1	-6.84% (inactive)
Cc1cc(=O)n2[nH]c(-c3cccc(Cl)c3)cc2n1	39.8% (inactive)
COc1cccc(C(=O)Nc2ccc(N3CCN(C(=O)c4ccco4)CC3)cc2)c1	2.21% (inactive)
COc1cccc(/C=C2/SC(=S)N(CC(=O)NC3C=CS(=O)(=O)C3)C2=O)c1 (stereo not drawn)	16.1% (inactive)
CC(OC(=O)c1ccccc1OCc1ccc(Cl)cc1)C(N)=O (stereo not drawn)	-20.8% (inactive)
Cc1cc(C)n(CCNS(=O)(=O)c2ccc(Cl)cc2)n1	-3.35% (inactive)
CN1C(=O)/C(=N/OC(=O)c2ccccc2Br)c2ccccc21	-3.77% (inactive)
CCOC(=O)c1[nH]c2c(c1C)C(=O)CC(c1ccc(N(C)C)cc1)C2 (stereo not drawn)	2.86% (active)
O=C(/C=C/NCc1ccc(F)cc1)c1ccccc1	61.7% (active)
COc1ccc(C(=O)CC(=O)C(=O)Nc2cc([N+](=O)[O-])ccc2OC)cc1	-3.5% (inactive)
COc1ccc(-c2csc(Nc3ccc(O)cc3)n2)cc1	92.3% (active)
COc1cc(C2C3=C(CCCC3=O)OC3=C2C(=O)CCC3)ccc1OCC(=O)Nc1ccccc1	37.9% (inactive)
CCCC(=O)Nc1nc2ccc(NC(=O)c3c(F)c(F)c(OC)c(F)c3F)cc2s1	-15.8% (inactive)
